An excerpt weighted towards active compounds, which were near 4.1% of everything screened.
CASP6 VEID inh: human caspase-6 inhibitors, primary screen, biochemical, VEID-R110 fluorescence, single point, set 2 | purified caspase-6, Z-VEID-R110 cleavage fluorescence | inhibition, % at 12.5 µM | 350,000 tested, 0.53% active | AID 686996, 2013;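 active means mean inhibition across replicates at least about 35%, with every replicate also reaching that limit, limit read from the data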;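 further: 0% = median of neutral control wells and 100% = no fluorescence left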
Env fusion inh: inhibitors of HIV-1 Env-driven cell-cell fusion, primary screen, HeLa-JRFL effector, CEM21 target cells, luciferase; AID 651610, 2012; inhibition, % at 12.3 µM; 360,000 tested, 1.1% active;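 active means mean replicate inhibition score of at least 50 and every replicate individually at or above 50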;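 further: 0% = plate neutral controls and 100% = maraviroc near 300 nM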
NSD2 inh: NSD2 histone methyltransferase inhibitors, primary screen, biochemical, AlphaScreen, single concentration, set 2; inhibition, % at 12.5 µM; 310,000 tested, 0.54% active; NSD2 peptide methylation, 120 min; in the data active means inhibition above about 50%
Target sequence (O96028 whole entry, looked up): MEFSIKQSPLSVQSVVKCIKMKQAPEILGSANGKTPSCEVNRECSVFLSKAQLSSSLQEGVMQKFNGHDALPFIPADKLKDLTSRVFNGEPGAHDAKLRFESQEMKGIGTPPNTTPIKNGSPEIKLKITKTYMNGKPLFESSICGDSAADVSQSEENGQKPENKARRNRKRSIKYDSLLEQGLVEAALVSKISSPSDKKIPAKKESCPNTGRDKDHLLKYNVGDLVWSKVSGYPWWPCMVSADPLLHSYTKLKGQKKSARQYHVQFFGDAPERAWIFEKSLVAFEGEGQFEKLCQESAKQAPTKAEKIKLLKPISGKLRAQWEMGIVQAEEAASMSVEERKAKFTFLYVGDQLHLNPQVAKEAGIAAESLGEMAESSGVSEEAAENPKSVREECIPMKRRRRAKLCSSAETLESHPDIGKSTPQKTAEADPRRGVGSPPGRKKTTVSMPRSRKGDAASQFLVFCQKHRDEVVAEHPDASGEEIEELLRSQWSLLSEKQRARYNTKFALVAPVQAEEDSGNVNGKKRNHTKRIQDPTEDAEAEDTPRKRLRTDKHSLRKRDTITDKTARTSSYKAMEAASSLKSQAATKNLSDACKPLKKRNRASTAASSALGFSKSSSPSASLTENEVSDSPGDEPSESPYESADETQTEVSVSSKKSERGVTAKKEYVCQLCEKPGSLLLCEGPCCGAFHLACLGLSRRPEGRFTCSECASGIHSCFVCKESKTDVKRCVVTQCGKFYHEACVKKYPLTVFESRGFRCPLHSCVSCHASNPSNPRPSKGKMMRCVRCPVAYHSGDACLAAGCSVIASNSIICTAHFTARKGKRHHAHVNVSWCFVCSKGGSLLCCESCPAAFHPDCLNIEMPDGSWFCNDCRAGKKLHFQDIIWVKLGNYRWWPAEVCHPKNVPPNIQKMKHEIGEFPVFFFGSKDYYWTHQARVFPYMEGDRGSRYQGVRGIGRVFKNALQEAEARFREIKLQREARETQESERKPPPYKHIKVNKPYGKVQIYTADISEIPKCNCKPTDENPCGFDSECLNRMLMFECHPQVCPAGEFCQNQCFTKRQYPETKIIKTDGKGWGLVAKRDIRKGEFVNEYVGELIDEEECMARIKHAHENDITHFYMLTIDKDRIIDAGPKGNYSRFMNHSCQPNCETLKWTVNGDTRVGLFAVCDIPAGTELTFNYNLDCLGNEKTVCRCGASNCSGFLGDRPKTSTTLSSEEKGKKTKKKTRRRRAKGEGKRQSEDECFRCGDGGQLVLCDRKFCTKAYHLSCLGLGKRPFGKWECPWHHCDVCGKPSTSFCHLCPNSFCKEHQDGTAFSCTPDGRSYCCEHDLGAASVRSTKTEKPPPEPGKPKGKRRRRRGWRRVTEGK
CFTR F508del cor: F508del CFTR correction, initial screen, CFBE line, single point | CFBE cells, YFP halide quenching; stimulated with forskolin plus potentiator P3; % fluorescence drop versus neutral controls | activity (quench increase), % at 7.58 µM | 350,000 tested, 0.36% active | AID 720511, 2013;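 active means mean added fluorescence quench of at least 8% versus neutral control, with both replicates also reaching 8%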;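 further: cells transiently co-express mutant CFTR-F508del with the halide-sensitive YFP; corrector assay measuring rescue of mutant channel to the surface after 24 h compound exposure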
ALR H2O2 inh: inhibitors of human ALR sulfhydryl oxidase, primary screen, biochemical, H2O2 detection, HRP-luminol luminescence, single point; purified ALR, DTT oxidation; inhibition, % (no concentration beside the values); 290,000 tested, 3.8% active; FAD-linked sulfhydryl oxidase ALR (Homo sapiens), P55789;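 active means mean replicate inhibition above about 79%, with every replicate also reaching it, limit read from the data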
PglD inh: C. jejuni PglD acetyltransferase inhibitors, primary screen, biochemical, DTNB colorimetric, single point; purified PglD enzyme, DTNB colorimetric CoA detection; inhibition, % at 12.5 µM; 360,000 tested, 0.098% active; AID 602405, 2012; in the data active means inhibition above about 16%, passing the limit was not always enough
* hit, by the source's call; u = inconclusive; x = not tested or not shown; + = active, no number; [ ] = another dose, or the depositor's remark.

SMILES | CASP6 VEID inh | Env fusion inh | NSD2 inh | CFTR F508del cor | ALR H2O2 inh | PglD inh
O=C(NC1CCCC1)[C@H]1[C@H](CO)[C@H]2Cn3c(ccc(-c4ccccc4)c3=O)[C@@H]1N2CC1CC1 | 0.7 | x | x | -0.9 | x | x
Cc1c(O)c(CN2CCCC2)cc2c1oc(=O)c1ccccc12 | x | -67.7 | 0.7 | x | 85.1* | 2.1
O=C(CN1CCN(c2ccccc2O)CC1)NC(c1ccccc1)c1ccccc1 | x | -145.4 | 2.2 | x | 11.1 | 3.7
C/C(=N\Nc1ccc(Cl)c(C(=O)O)c1)c1cccc([N+](=O)[O-])c1 | 3.2 | -16.7 | x | 0.5 | 97.8* | 4.0
Cc1cccc(C)c1N=Nc1c(C)cc(O)cc1C | 3.0 | -11.3 | 57.7* | -1.0 | 92.4* | 4.0
CC(=O)N1CCN(C(C)=O)c2ccccc21 | 1.0 | -5.1 | -1.4 | -0.5 | x | 2.2
O=C(Nc1ccc(Oc2cccc(C(F)(F)F)c2)nc1)c1ccccc1 | -2.0 | 10.9 | -1.6 | -1.1 | 23.0 | 0.8
C(=N\N1CCOCC1)/c1nc(-c2ccccc2)n2ccccc12 | 2.9 | -5.4 | x | -0.7 | 95.6* | x
CCOC1=C2[C@@H](CN(S(=O)(=O)c3ccccc3)[C@H]2c2ccccc2)[C@H]2C(=O)N(c3ccccc3)C(=O)[C@H]2C1 | -0.3 | x | x | -0.1 | x | -0.7
Cc1nnsc1S(=O)c1ccc(Cl)c(Cl)c1 (stereo not given) | 1.6 | 3.0 | x | -3.5 | x | 4.0
O=C(O)c1ccc2c(c1)C(=O)N(Cc1ccc3c(c1)OCO3)C2=O | x | -15.5 | 0.5 | x | 87.0* | 2.3
CCOc1ccc(NC2c3ccccc3C(=O)N2Cc2ccco2)cc1 (stereo not given) | -3.4 | 73.6* | x | 1.0 | 98.2* | 4.3
Oc1ccc(C=NNc2ccccn2)c(O)c1 | x | 69.1* | 1.0 | 2.3 | x | x
COc1ccc(C(C#N)=C2C=CC(=NO)C=C2)cc1 | 1.5 | 4.7 | 10.7 | -3.4 | 96.4* | x
Cc1nnc(N2C(=O)C(O)=C(C(=O)c3ccco3)C2c2ccc(C(C)(C)C)cc2)s1 (stereo not given) | x | x | 4.4 | x | 97.1* | -6.0
CCC(=O)N(C)C[C@H]1Oc2cc(-c3ccccc3)ccc2S(=O)(=O)N([C@@H](C)CO)C[C@H]1C | -1.2 | -8.1[16.7 µM] | x | 0.0 | x | -1.0
CCc1nc(SCC(=O)NNC(=O)c2ccc(OC)cc2)c2ccccc2n1 | 2.0 | 4.3 | -1.2 | -0.9 | -3.6 | x
COCCn1c(-c2ccccc2)nc(=S)c2c1CC(C)(C)OC2 | x | x | 0.7 | x | -6.0 | 7.2
CCCCNC(=S)N1CCN(CC)CC1 | 44.6* | 1.3 | 3.9 | -3.8 | -26.6 | -0.9
O=C(Nc1cccc([N+](=O)[O-])c1)c1[nH]ncc1Cl | 3.1 | x | 0.0 | -3.5 | 95.5* | 2.6
NS(=O)(=O)c1ccc(CNC(=O)/C=C/c2ccco2)cc1 | 35.7* | 8.9 | 41.7 | 4.8 | 0.7 | 3.9
Cc1ccc(S(=O)(=O)NCC[C@H]2CC[C@H](NC(=O)NC(C)C)[C@@H](CO)O2)cc1 | 0.8 | -12.4[16.7 µM] | x | -1.4 | x | 5.5
CCN(c1ccc(NS(=O)(=O)c2cc(Cl)ccc2Cl)cc1)C(C)C | x | -13.9 | 10.9 | x | u | x
Cc1ccccc1-c1nc(CS(=O)(=O)CC(=O)NCCN2CCOCC2)c(C)o1 | -0.8 | -6.1 | x | 0.7 | 22.1 | -5.6
CCCOc1ccc(/C=N/NC(=O)CSc2ccccn2)cc1OC | 5.7 | -17.7 | x | -2.9 | x | 1.8
COc1ccc(S(=O)(=O)N(C)C[C@H]2OCCCC[C@H](C)Oc3ccc(NC(=O)C4CCCCC4)cc3C(=O)N([C@@H](C)CO)C[C@H]2C)cc1 | 2.4 | -11.3[16.7 µM] | x | -2.4 | x | 0.5
COc1cc(-c2csc(CCn3nc(C)cc3C)n2)cc(OC)c1OC | 1.1 | -0.4 | -1.3 | 2.2 | 98.9* | x
COc1cccc(N2CCN(c3c4c(nc5ncnn35)CCC4)CC2)c1 | x | 32.6 | 0.4 | x | 98.1* | -4.5
